According to PubChem BioAssay AID1159580 (chemical genetic matrix, 2015):
Among all 5,500 compounds or so, about 2,000 (36%) were called active. Not shown: some 18% with an inconclusive outcome. Cut-off read from the data, not from the text of the source: active = normalized growth mostly below about 0.91 (no sharp cut-off); inconclusive = no clear call, values can overlap the other calls; inactive = mostly above about 0.92. Some of the results follow.

Assay: chemical genetic growth profiling, strain panel (AID 1159580);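 note: tested at 20 µM; growth read once vehicle control cultures reached saturation at 30 °C; 1 = growth at the plate median or of vehicle wells; lower values mean less growth of the strain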
Conditions: S. cerevisiae deletion strains, growth OD

Measured: normalized growth

CN(C)C(N)=NCCC[C@H](N)C(=O)O
inactive: locus YAL013W, strain DEP1, hits give low values 1 | locus YAL040C, strain CLN3, hits give low values 0.998 | locus YCL061C, strain MRC1 (second series), hits give low values 1.01 | locus YDR150W, strain NUM1, hits give low values 0.997 | locus YDR363W, strain ESC2, hits give low values 1.04 | locus YER002W, strain NOP16, hits give low values 0.979 | locus YJR075W, strain HOC1, hits give low values 1.01 | locus YMR307W, strain GAS1, hits give low values 1.01 | locus YNL128W, strain TEP1, hits give low values 0.988 | locus YNL175C, strain NOP13, hits give low values 1 | locus YNL197C, strain WHI3, hits give low values 1.02 | locus YNL224C, strain SQS1, hits give low values 0.984 | locus YOR083W, strain WHI5 (second series), hits give low values 0.988 | locus YPL055C, strain LGE1, hits give low values 1.03 | locus YPL241C, strain CIN2, hits give low values 1
